Test results: PubChem BioAssay AID1159580 (chemical genetic matrix, 2015)
Screen size: about 5,500 compounds; about 2,000 (36%) were called active. Another 18% or so got no clear call; they are omitted. Rule as the data show it: active = normalized growth mostly below about 0.91 (no sharp cut-off); inconclusive = no clear call, values can overlap the other calls; inactive = mostly above about 0.92. The list shows a part of the results.

Test: chemical genetic growth profiling, strain panel (AID 1159580);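 also: tested at 20 µM; growth read once vehicle control cultures reached saturation at 30 °C; 1 = growth at the plate median or of vehicle wells; lower values mean less growth of the strain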
Settings: growth OD

Measured: normalized growth

NC(=O)c1ncn([C@@H]2O[C@H](CO)[C@@H](O)[C@H]2O)n1
inactive: S. cerevisiae deletion strains, locus YJR075W, strain HOC1, active compounds read low 0.989 | S. cerevisiae deletion strains, locus YKL009W, strain mrt4, active compounds read low 0.992 | S. cerevisiae deletion strains, locus YKL068W, active compounds read low 0.981 | S. cerevisiae deletion strains, locus YKL085W, strain MDH1 (second series), active compounds read low 1 | S. cerevisiae deletion strains, locus YKL085W, strain MDH1, active compounds read low 1 | S. cerevisiae deletion strains, locus YKL160W, strain elf1, active compounds read low 0.984 | S. cerevisiae deletion strains, locus YKL190W, strain CNB1, active compounds read low 0.988 | S. cerevisiae deletion strains, locus YKR001C, strain vps1, active compounds read low 0.984 | S. cerevisiae deletion strains, locus YKR026C, strain gcn3, active compounds read low 0.984 | S. cerevisiae deletion strains, locus YKR091W, strain srl3, active compounds read low 0.982 | S. cerevisiae deletion strains, locus YLL001W, strain dnm1, active compounds read low 0.984 | S. cerevisiae deletion strains, locus YLL026W, active compounds read low 0.984 | S. cerevisiae deletion strains, locus YLL041C, strain sdh2, active compounds read low 0.983 | S. cerevisiae deletion strains, locus YLR027C, strain aat2, active compounds read low 0.983 | S. cerevisiae deletion strains, locus YLR039C, strain RIC1, active compounds read low 1.01 | S. cerevisiae deletion strains, locus YLR058C, strain SHM2, active compounds read low 0.999 | S. cerevisiae deletion strains, locus YLR102C, strain apc9, active compounds read low 0.998 | S. cerevisiae deletion strains, locus YLR113W, strain HOG1, active compounds read low 0.977 | S. cerevisiae deletion strains, locus YLR221C, strain rsa3, active compounds read low 0.982 | S. cerevisiae deletion strains, locus YLR258W, strain gsy2, active compounds read low 0.98 | S. cerevisiae deletion strains, locus YLR262C, strain YPT6 (second series), active compounds read low 0.987 | S. cerevisiae deletion strains, locus YLR262C, strain YPT6, active compounds read low 0.977 | S. cerevisiae deletion strains, locus YLR268W, strain sec22, active compounds read low 0.987 | S. cerevisiae deletion strains, locus YLR320W, strain mms22, active compounds read low 0.993 | S. cerevisiae deletion strains, locus YLR330W, strain CHS5, active compounds read low 0.989 | S. cerevisiae deletion strains, locus YLR342W, strain FKS1 (second series), active compounds read low 0.991 | S. cerevisiae deletion strains, locus YLR342W, strain FKS1, active compounds read low 0.985 | S. cerevisiae deletion strains, locus YLR357W, strain rsc2, active compounds read low 0.995 | S. cerevisiae deletion strains, locus YLR370C, strain arc18, active compounds read low 0.984 | S. cerevisiae deletion strains, locus YLR371W, strain rom2, active compounds read low 0.985 | S. cerevisiae deletion strains, locus YLR384C, strain iki3, active compounds read low 0.979 | S. cerevisiae deletion strains, locus YLR418C, strain cdc73, active compounds read low 1.03 | S. cerevisiae deletion strains, locus YML016C, strain PPZ1, active compounds read low 1 | S. cerevisiae deletion strains, locus YML032C, strain rad52, active compounds read low 0.988 | S. cerevisiae deletion strains, locus YML120C, strain ndi1, active compounds read low 0.99 | S. cerevisiae deletion strains, locus YML124C, strain tub3, active compounds read low 0.985 | S. cerevisiae deletion strains, locus YMR058W, strain fet3, active compounds read low 0.998 | S. cerevisiae deletion strains, locus YMR078C, strain ctf18, active compounds read low 0.979 | S. cerevisiae deletion strains, locus YMR125W, strain sto1, active compounds read low 0.991 | S. cerevisiae deletion strains, locus YMR129W, active compounds read low 0.997 | S. cerevisiae deletion strains, locus YMR205C, strain PFK2, active compounds read low 0.996 | S. cerevisiae deletion strains, locus YMR223W, strain ubp8, active compounds read low 0.989 | S. cerevisiae deletion strains, locus YMR231W, strain pep5, active compounds read low 0.974 | S. cerevisiae deletion strains, locus YMR263W, strain SAP30, active compounds read low 0.986 | S. cerevisiae deletion strains, locus YMR307W, strain GAS1, active compounds read low 1 | S. cerevisiae deletion strains, locus YNL067W, strain RPL9B, active compounds read low 1 | S. cerevisiae deletion strains, locus YNL071W, strain lat1, active compounds read low 0.988 | S. cerevisiae deletion strains, locus YNL128W, strain TEP1, active compounds read low 1 | S. cerevisiae deletion strains, locus YNL153C, strain GIM3, active compounds read low 1 | S. cerevisiae deletion strains, locus YNL183C, strain NPR1, active compounds read low 0.933 | S. cerevisiae deletion strains, locus YNL209W, strain ssb2, active compounds read low 1 | S. cerevisiae deletion strains, locus YNL233W, strain BNI4, active compounds read low 1.01 | S. cerevisiae deletion strains, locus YNL248C, strain rpa49, active compounds read low 0.986 | S. cerevisiae deletion strains, locus YNL250W, strain rad50, active compounds read low 0.989 | S. cerevisiae deletion strains, locus YNL271C, strain bni1, active compounds read low 0.994 | S. cerevisiae deletion strains, locus YNL298W, strain CLA4, active compounds read low 0.97 | S. cerevisiae deletion strains, locus YNL307C, strain MCK1, active compounds read low 1 | S. cerevisiae deletion strains, locus YNL322C, strain KRE1 (second series), active compounds read low 0.979 | S. cerevisiae deletion strains, locus YNL322C, strain KRE1, active compounds read low 1 | S. cerevisiae deletion strains, locus YNR049C, strain mso1, active compounds read low 0.986 | S. cerevisiae deletion strains, locus YNR052C, strain pop2, active compounds read low 0.977 | S. cerevisiae deletion strains, locus YOL006C, strain TOP1, active compounds read low 1.05 | S. cerevisiae deletion strains, locus YOL012C, strain htz1 1.07 | S. cerevisiae deletion strains, locus YOL147C, strain pex11, active compounds read low 0.981 | S. cerevisiae deletion strains, locus YOR001W, strain rrp6, active compounds read low 0.982 | S. cerevisiae deletion strains, locus YOR061W, strain CKA2, active compounds read low 0.998 | S. cerevisiae deletion strains, locus YOR069W, strain VPS5, active compounds read low 1 | S. cerevisiae deletion strains, locus YOR070C, strain gyp1, active compounds read low 0.98 | S. cerevisiae deletion strains, locus YOR080W, strain dia2, active compounds read low 0.979 | S. cerevisiae deletion strains, locus YOR083W, strain WHI5, active compounds read low 0.986 | S. cerevisiae deletion strains, locus YOR106W, strain vam3, active compounds read low 0.989 | S. cerevisiae deletion strains, locus YOR136W, strain idh2, active compounds read low 0.984 | S. cerevisiae deletion strains, locus YOR144C, strain elg1, active compounds read low 0.985 | S. cerevisiae deletion strains, locus YOR184W, strain ser1, active compounds read low 0.992 | S. cerevisiae deletion strains, locus YOR231W, strain MKK1, active compounds read low 0.975 | S. cerevisiae deletion strains, locus YOR265W, strain rbl2, active compounds read low 0.972 | S. cerevisiae deletion strains, locus YOR270C, strain vph1, active compounds read low 1.02 | S. cerevisiae deletion strains, locus YOR290C, strain snf2, active compounds read low 0.976 | S. cerevisiae deletion strains, locus YOR316C, strain cot1, active compounds read low 0.99 | S. cerevisiae deletion strains, locus YPL051W, strain arl3, active compounds read low 0.98 | S. cerevisiae deletion strains, locus YPL055C, strain LGE1, active compounds read low 0.951 | S. cerevisiae deletion strains, locus YPL078C, strain atp4, active compounds read low 0.992 | S. cerevisiae deletion strains, locus YPL106C, strain sse1, active compounds read low 0.939 | S. cerevisiae deletion strains, locus YPL240C, strain hsp82, active compounds read low 0.992 | S. cerevisiae deletion strains, locus YPL241C, strain CIN2, active compounds read low 0.985 | S. cerevisiae deletion strains, locus YPL256C, strain CLN2, active compounds read low 0.981 | S. cerevisiae deletion strains, locus YPR119W, strain clb2, active compounds read low 0.985 | S. cerevisiae deletion strains, locus YPR141C, strain kar3, active compounds read low 0.989 | S. cerevisiae deletion strains, locus YPR163C, strain tif3, active compounds read low 0.978 | S. cerevisiae deletion strains, locus YPR167C, strain met16, active compounds read low 0.995 | S. cerevisiae deletion strains, strain wtn01, active compounds read low 0.983 | S. cerevisiae strains, strain wild type, active compounds read low 0.996
